“And” between values parts separate entries of the source, which are not always exact repeats. Equal values may be shown once. Compounds without any hit were thinned out: in the full panel of roughly 83,000, 20% have a hit.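 The test compound was applied at a single concentration to cells in 96-well plates for 48 hours, and percent growth was recorded.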 The source made the active and inactive calls. How the source made its calls: active means growth percent below 10; inactive means the rest.
Key:
Assay in all cases: NCI-60 one-dose screen, 48 h (100 = growth as untreated, 0 = no growth, -100 = all killed)
Conditions in all cases: 10 µM unless noted
SR leukemia = system: SR leukemia
RPMI-8226 leukemia = system: RPMI-8226 leukemia
OVCAR-8 ovarian = system: OVCAR-8 ovarian
OVCAR-5 ovarian = system: OVCAR-5 ovarian
OVCAR-4 ovarian = system: OVCAR-4 ovarian
SK-OV-3 ovarian = system: SK-OV-3 ovarian
IGROV1 ovarian = system: IGROV1 ovarian
OVCAR-3 ovarian = system: OVCAR-3 ovarian
HS 578T breast = system: HS 578T breast
NCI/ADR-RES ovarian = system: NCI/ADR-RES ovarian

Measured: growth

COc1ccc2c(c1)C(Sc1ccc(Cl)cc1)c1c(nc(N)c(C#N)c1N)O2 (stereo not given)
inactive: RPMI-8226 leukemia 29.4% | OVCAR-8 ovarian 73.6% | OVCAR-5 ovarian 108% | OVCAR-4 ovarian 73.5% | SK-OV-3 ovarian 107% | IGROV1 ovarian 25.9% | OVCAR-3 ovarian 93.2% | HS 578T breast 45.8% | NCI/ADR-RES ovarian 73.6%
active: SR leukemia -3.94%

N#C/C(=C/c1ccc(Cl)cc1)c1nnc(NC(=O)c2ccc(-n3c(=O)[nH]c4ccccc4c3=O)cc2)s1
inactive: SR leukemia 62.7% | RPMI-8226 leukemia 70.4% | OVCAR-8 ovarian 46% | OVCAR-5 ovarian 83.9% | OVCAR-4 ovarian 75.3% | SK-OV-3 ovarian 85% | IGROV1 ovarian 80.9% | OVCAR-3 ovarian 84.6% | HS 578T breast 34.1% | NCI/ADR-RES ovarian 81.5%

NS(=O)(=O)c1ccc(Nc2nc(N/N=C/c3cc(Br)c(O)c(Br)c3)nc(Nc3ccccc3)n2)cc1
active: SR leukemia -12.1% | HS 578T breast -8.25%
inactive: RPMI-8226 leukemia 79.4% | OVCAR-8 ovarian 57.7% | OVCAR-5 ovarian 106% | OVCAR-4 ovarian 71.2% | SK-OV-3 ovarian 99.7% | IGROV1 ovarian 59.5% | OVCAR-3 ovarian 20.2% | NCI/ADR-RES ovarian 98%

COc1ccc2[nH]cc(-c3cc4nc(-c5cn(C)c6ncc(Br)cc56)cc(N)n4n3)c2c1
active: SR leukemia -16.1% | RPMI-8226 leukemia -6.2% | OVCAR-8 ovarian -55.2% | OVCAR-5 ovarian -83.6% | OVCAR-4 ovarian -36.5% | SK-OV-3 ovarian -42.6% | IGROV1 ovarian -77.3% | OVCAR-3 ovarian -67.3% | HS 578T breast -27.8% | NCI/ADR-RES ovarian -44.8%

CN1CCN(C(=O)CCN(C(=O)Oc2cc3c(c4ccccc24)[C@H](CCl)CN3C(=O)c2cc3cc(OCCCN4CCC4)ccc3[nH]2)[C@H]2CCSSC2)CC1
active: SR leukemia -17.2% | RPMI-8226 leukemia -39.8% | OVCAR-8 ovarian -64.4% | OVCAR-5 ovarian -88.8% | OVCAR-4 ovarian -30.2% | SK-OV-3 ovarian -12.4% | IGROV1 ovarian -51.5% | OVCAR-3 ovarian -71.7% | HS 578T breast -9.25% | NCI/ADR-RES ovarian -46.7%

CCN1C(=O)N(CC)C2NNC(Sc3c(C(=O)O)c4ccccc4n(CC(C)C)c3=O)=NC21 (stereo not given)
inactive: SR leukemia 11.1% | OVCAR-8 ovarian 11.8% | OVCAR-5 ovarian 24.2% | OVCAR-4 ovarian 67% | SK-OV-3 ovarian 40.6% | IGROV1 ovarian 20%
active: RPMI-8226 leukemia 8.29% | OVCAR-3 ovarian 4% | HS 578T breast -2.68% | NCI/ADR-RES ovarian -27.6%

Nc1nc(-c2ccccc2)c(N=Nc2ccc(Cl)cc2Cl)s1
active: SR leukemia -33.6% | RPMI-8226 leukemia 7.32% | OVCAR-5 ovarian -61.9% | OVCAR-4 ovarian -2.75% | SK-OV-3 ovarian 7.41% | IGROV1 ovarian -29.7% | OVCAR-3 ovarian -70.3% | HS 578T breast -28.2% | NCI/ADR-RES ovarian -57%
inactive: OVCAR-8 ovarian 12.1%

COc1cc(NC(=O)C(C)C)ccc1C(=O)NC(=S)Nc1ccc(S(N)(=O)=O)cc1
inactive: SR leukemia 111% | RPMI-8226 leukemia 107% | OVCAR-8 ovarian 79.3% | OVCAR-5 ovarian 110% | OVCAR-4 ovarian 98.5% | SK-OV-3 ovarian 112% | IGROV1 ovarian 97.2% | OVCAR-3 ovarian 92% | HS 578T breast 86.2% | NCI/ADR-RES ovarian 102%

COc1ccc2[nH]cc(-c3cc(N)n4nc(-c5c[nH]c6ccccc56)cc4n3)c2c1
active: RPMI-8226 leukemia -11.5% | OVCAR-8 ovarian -43.9% | OVCAR-5 ovarian 7.37% | SK-OV-3 ovarian 3.49%
inactive: SR leukemia 11.1% | OVCAR-4 ovarian 30.9% | IGROV1 ovarian 16% | OVCAR-3 ovarian 14.6% | HS 578T breast 37.2% | NCI/ADR-RES ovarian 27.7%

C[C@@H]1CN(c2ccc3ncc(C#Cc4cncc(C(=O)Nc5ccc(CN6CCN(C)CC6)c(C(F)(F)F)c5)c4)n3n2)C[C@@H](C)O1
active: SR leukemia -27.6% | RPMI-8226 leukemia -65% | OVCAR-8 ovarian -71.8% | OVCAR-5 ovarian -54.2% | OVCAR-4 ovarian -61.5% | SK-OV-3 ovarian -80.1% | IGROV1 ovarian -56.3% | OVCAR-3 ovarian -60.6% | HS 578T breast -49.2% | NCI/ADR-RES ovarian -85.1%

O=C(OCCOCCO)N(c1cccc(Br)c1)c1nc(SCCN2CCOCC2)nc2c1cnn2CC(Cl)c1ccc(Br)cc1 (stereo not given)
active: SR leukemia -27.8% | RPMI-8226 leukemia -25.7% | HS 578T breast -2.13%
inactive: OVCAR-8 ovarian 19.6% | OVCAR-5 ovarian 34.7% | OVCAR-4 ovarian 23.5% | SK-OV-3 ovarian 25.3% | IGROV1 ovarian 31.8% | OVCAR-3 ovarian 20% | NCI/ADR-RES ovarian 12.3%

O=C(N/N=C/c1ccsc1)c1[nH]c2ccc(Br)cc2c1-c1ccccc1
active: SR leukemia 2.42% | RPMI-8226 leukemia 1.5% | OVCAR-8 ovarian -49.4% | OVCAR-5 ovarian -57.4% | OVCAR-4 ovarian -30.8% | SK-OV-3 ovarian -36.9% | IGROV1 ovarian -57% | OVCAR-3 ovarian -72.9% | HS 578T breast -13.3% | NCI/ADR-RES ovarian -42%

O=C(CSc1nc2c(c(=O)[nH]1)CCCC2)Nc1ccccc1C(=O)O
inactive: SR leukemia 88.5% | RPMI-8226 leukemia 104% | OVCAR-8 ovarian 109% | OVCAR-5 ovarian 106% | OVCAR-4 ovarian 125% | SK-OV-3 ovarian 106% | IGROV1 ovarian 110% | OVCAR-3 ovarian 91.7% | HS 578T breast 108% | NCI/ADR-RES ovarian 112%

Nc1nn2c(-c3cc4ccccc4oc3=O)ccnc2c1N=Nc1ccccc1
inactive: SR leukemia 59.1% | RPMI-8226 leukemia 105% | OVCAR-8 ovarian 42.2% | OVCAR-5 ovarian 82.3% | OVCAR-4 ovarian 96.6% | SK-OV-3 ovarian 60.1% | IGROV1 ovarian 47.5% | OVCAR-3 ovarian 82.7% | HS 578T breast 75.8% | NCI/ADR-RES ovarian 47.2%

CN1C(=O)C(O)(CC(=O)c2cc3ccccc3oc2=O)c2ccccc21 (stereo not given)
inactive: SR leukemia 71.3% | RPMI-8226 leukemia 97.6% | OVCAR-8 ovarian 107% | OVCAR-5 ovarian 107% | OVCAR-4 ovarian 99.9% | SK-OV-3 ovarian 94.9% | IGROV1 ovarian 97.7% | OVCAR-3 ovarian 90.5% | HS 578T breast 99% | NCI/ADR-RES ovarian 98.7%

C/C(=N\Nc1ccc(C(=O)O)cc1)c1cnn(-c2cc(=O)[nH]c3ccc(C)cc23)c1C
inactive: SR leukemia 88.6% | RPMI-8226 leukemia 85.1% | OVCAR-8 ovarian 104% | OVCAR-5 ovarian 99.2% | OVCAR-4 ovarian 94.6% | SK-OV-3 ovarian 94.3% | IGROV1 ovarian 112% | OVCAR-3 ovarian 98.9% | HS 578T breast 92.5% | NCI/ADR-RES ovarian 101%

Cc1ccc(-c2cc(-c3ccccc3)[nH]c(=O)c2C#N)cc1
inactive: SR leukemia 73.3% | RPMI-8226 leukemia 76.7% | OVCAR-8 ovarian 93.5% | OVCAR-5 ovarian 109% | OVCAR-4 ovarian 94.1% | SK-OV-3 ovarian 107% | IGROV1 ovarian 91.9% | OVCAR-3 ovarian 98.4% | HS 578T breast 84.6% | NCI/ADR-RES ovarian 82.3%

CCCCCCCOc1ccc(S(=O)(=O)Nc2ccc(C)c(F)c2C(=O)O)cc1
inactive: SR leukemia 98.7% | RPMI-8226 leukemia 54.9% | OVCAR-8 ovarian 97.1% | OVCAR-5 ovarian 107% | OVCAR-4 ovarian 90.1% | SK-OV-3 ovarian 104% | IGROV1 ovarian 109% | OVCAR-3 ovarian 99.9% | HS 578T breast 87.8% | NCI/ADR-RES ovarian 94.4%

COc1ccc(Nc2nnc(-c3c[nH]c4ccccc34)o2)cc1
inactive: SR leukemia 70.5% | RPMI-8226 leukemia 32.5% | OVCAR-8 ovarian 86.2% | OVCAR-5 ovarian 103% | OVCAR-4 ovarian 85.3% | SK-OV-3 ovarian 74.2% | IGROV1 ovarian 60.9% | OVCAR-3 ovarian 94.4% | HS 578T breast 81.2% | NCI/ADR-RES ovarian 73.8%

Nc1cccc(-n2c(COc3ccc(I)cc3)nc3ccccc32)c1
inactive: SR leukemia 64.7% and 101% | RPMI-8226 leukemia 68.9% and 104% | OVCAR-8 ovarian 93.4% and 106% | OVCAR-5 ovarian 88.6% and 105% | OVCAR-4 ovarian 66.2% and 105% | SK-OV-3 ovarian 64.7% and 102% | IGROV1 ovarian 46.8% and 107% | OVCAR-3 ovarian 87.7% and 83.2% | HS 578T breast 63.2% and 110% | NCI/ADR-RES ovarian 74.3% and 102%

O=C1CCC(N2C(=O)c3cccc(NCCCCCC(=O)N4CCN(c5ccc6nc7c(nc6c5C(F)(F)F)C(=O)c5ncccc5C7=O)CC4)c3C2=O)C(=O)N1 (stereo not given)
inactive: NCI/ADR-RES ovarian 19.6%
active: SR leukemia 8.9% | RPMI-8226 leukemia -0.232% | OVCAR-8 ovarian -53.3% | OVCAR-5 ovarian -90.5% | OVCAR-4 ovarian -83.4% | SK-OV-3 ovarian -66.9% | IGROV1 ovarian -75.4% | OVCAR-3 ovarian -50.4% | HS 578T breast -11.5%

COc1ccc(-c2cc(C(=O)N=Nc3c(O)[nH]c4ccc(Cl)cc34)c3ccccc3n2)cc1OC
inactive: SR leukemia 103% | RPMI-8226 leukemia 119% | OVCAR-8 ovarian 110% | OVCAR-5 ovarian 104% | OVCAR-4 ovarian 116% | SK-OV-3 ovarian 154% | IGROV1 ovarian 93% | OVCAR-3 ovarian 118% | HS 578T breast 110% | NCI/ADR-RES ovarian 98.2%

CCOc1ccccc1NC(=O)N/C(N)=N/c1nc2ccccc2s1
active: SR leukemia 5.36% | RPMI-8226 leukemia 0.173% | OVCAR-8 ovarian -15.2% | SK-OV-3 ovarian 9.18% | OVCAR-3 ovarian -10.7% | NCI/ADR-RES ovarian -14.1%
inactive: OVCAR-5 ovarian 16.9% | OVCAR-4 ovarian 33.9% | IGROV1 ovarian 22.7% | HS 578T breast 60.8%

O=C(N/N=C/c1ccc(Cl)o1)c1[nH]c2ccc(Br)cc2c1-c1ccccc1
active: SR leukemia 7.2% | RPMI-8226 leukemia 1.15% | OVCAR-8 ovarian -56.7% | OVCAR-5 ovarian -24.9% | OVCAR-4 ovarian -22.3% | SK-OV-3 ovarian 4.66% | IGROV1 ovarian 5.37% | OVCAR-3 ovarian -11.3% | HS 578T breast 3.22% | NCI/ADR-RES ovarian -79%

Cc1ccc(C(=O)Nc2cc(-n3ccnc3)cc(C(F)(F)F)c2)cc1-n1cc(-c2cnc3cccnn23)nn1
inactive: SR leukemia 114% | RPMI-8226 leukemia 85.2% | OVCAR-8 ovarian 103% | OVCAR-5 ovarian 66.6% | OVCAR-4 ovarian 104% | SK-OV-3 ovarian 124% | IGROV1 ovarian 104% | OVCAR-3 ovarian 133% | HS 578T breast 94.9% | NCI/ADR-RES ovarian 115%

Cc1cccc(-c2ccccc2Oc2ccc3nnc(Cl)n3n2)c1
inactive: SR leukemia 86.9% | RPMI-8226 leukemia 107% | OVCAR-8 ovarian 104% | OVCAR-5 ovarian 104% | OVCAR-4 ovarian 104% | SK-OV-3 ovarian 124% | IGROV1 ovarian 103% | OVCAR-3 ovarian 112% | HS 578T breast 102% | NCI/ADR-RES ovarian 102%
